Source: PubChem BioAssay (Tox21)
Several values for one entry are separate records, joined by “and”; a condition that tells them apart may be missing. Equal values may be shown once. Inconclusive results are not listed. Where a call stands in place of a potency, no number is given. More than one record can exist for a structure, and the calls need not agree. Activity calls are given as the source filed them. Unless noted, calls follow the shape of the dose curve; as a rule, active = well fitted curve in the direction sought with a large enough effect in the repeat runs; inconclusive = weak or mixed curves; inactive = no such curve, though single readings can be large; an effect the other way counts as inactive or inconclusive.

Legend:
[1] = qHTS assay for small molecules that induce genotoxicity in human embryonic kidney cells expressing luciferase-tagged ATAD5 (AID 651632); also: nearly all actives have a fitted effect of over 15% in size; also: potency is read from the fitted curve at half-maximal effect
How it was run: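 Test compounds were delivered by pin tool onto HEK293T reporter cells (2,000/well) expressing ATAD5 fused to luciferase. After 16 hr at 37C, 5% CO2, Amplite was added for 30 min at room temperature and luminescence was measured.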

[2] = qHTS assay for small molecule agonists of the p53 signaling pathway - cell viability (AID 651633; calls by dose curve; also: nearly all actives have a fitted effect of over 30% in size; also: potency is read from the fitted curve at half-maximal effect)
How it was run: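 Viability counter-read: CellTiter-Glo luminescence (30 min, room temperature) in the same p53RE-bla plates. These plates had been exposed to compounds for 16 h at 37 C.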

[3] = qHTS assay for small molecules that induce genotoxicity in human embryonic kidney cells expressing luciferase-tagged ATAD5 - cell viability (AID 651634; calls by dose curve; also: nearly all actives have a fitted effect of over 25% in size; also: potency is read from the fitted curve at half-maximal effect)
How it was run: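 Quantitative high-throughput format. HEK293T cells expressing ATAD5 fused to luciferase were plated at 2,000 cells/well and treated 15.5 hr with compound versus DMSO. Viability was determined by fluorescent live-cell protease substrate, 30 min at 37C.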

[4] = qHTS assay for small molecule disruptors of the mitochondrial membrane potential - cell viability (AID 720634; calls by dose curve; also: nearly all actives have a fitted effect of over 20% in size; also: potency is read from the fitted curve at half-maximal effect)
How it was run: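 Same-well counter-screen: following the MMP dye addition, CellTiter-Glo was added to 1 hr compound-treated HepG2 cells and luminescence read after 30 min at room temperature.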

[5] = qHTS assay for small molecule disruptors of the mitochondrial membrane potential (AID 720635); also: potency is read from the fitted curve at half-maximal effect
How it was run: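 Mitochondrial membrane potential tracked with Mito-MPS dye, red aggregates (ex 540/em 590 nm) against green monomers (ex 490/em 535 nm). Compound treatment 1 hr at 37C, dye 30 min in HepG2.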

[6] = qHTS assay to test for compound auto fluorescence at 590 nm (red) in HepG2 cells (AID 720674)
How it was run: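 1 hr compound incubation on HepG2 cells, 37 C, 5% CO2; plate read ex 540 nm / em 590 nm; intensities reported as Rose Bengal sodium equivalents.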

[7] = qHTS assay to test for compound auto fluorescence at 535 nm (green) in HepG2 cells (AID 720675)
[8] = qHTS assay to test for compound auto fluorescence at 460 nm (blue) in HEK293 cells (AID 720678)
How it was run: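 Measured: blue fluorescence (Ex 405/Em 460 nm) of compound-treated HEK293 cells, incubated overnight at 37C with 5% CO2 and scaled to triamterene equivalents.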

[9] = qHTS assay to test for compound auto fluorescence at 590 nm (red) in HEK293 cells (AID 720679)
How it was run: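 Using HEK293 cells at 2,000 per well, the screen added 23 nL of each compound after cell attachment and incubated overnight (37C, 5% CO2). The plate reader then captured red-label fluorescence, Ex/Em 540/590nm.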

| SMILES | Potency [1] | Potency [2] | Potency [3] | Potency [4] | Potency [5] | Potency [6] | Potency [7] | Potency [8] | Potency [9] |
| --- | --- | --- | --- | --- | --- | --- | --- | --- | --- |
| CNC(=O)c1c(I)c(C(=O)NCC(=O)Nc2c(I)c(C(=O)O)c(I)c(C(=O)NCCO)c2I)c(I)c(N(C)C(C)=O)c1I | inactive | inactive | inactive | inactive | inactive | inactive | inactive | inactive | inactive |
| COC(F)(F)C(Cl)Cl | inactive | inactive | inactive | inactive | inactive | inactive | inactive | inactive | inactive |
| C=CCCCCCCCCC(=O)OC | inactive | inactive | inactive | inactive | inactive | inactive | inactive | inactive | inactive |
| CCCC(=O)Nc1c(I)cc(I)c(CC(CC)C(=O)O)c1I (centres undefined) | inactive | inactive | inactive | inactive | inactive | inactive | inactive | inactive | inactive |
| CC(=O)N[C@@H](CC(=O)N[C@@H](CCC(=O)O)C(=O)O)C(=O)O | inactive | inactive | inactive | inactive | inactive | inactive | inactive | inactive | inactive |
| Cc1c(Cl)cccc1Nc1ncccc1C(=O)O | inactive | inactive | inactive | inactive | 13.3 µM (active) | inactive | inactive | inactive | inactive |
| CN(C)C(=O)CCSC(SCCC(=O)O)c1cccc(/C=C/c2ccc3ccc(Cl)cc3n2)c1 (centres undefined) | 4.73 µM (active) | 29.8 µM (active) | 23.7 µM (active) | 29.8 µM (active) | 24.8 µM (active) | inactive | inactive | inactive | inactive |
| CC(=O)O[C@H]1C(=O)[C@@]2(C)[C@H]([C@H](OC(=O)c3ccccc3)[C@]3(O)C[C@H](OC(=O)[C@H](O)[C@@H](NC(=O)c4ccccc4)c4ccccc4)C(C)=C1C3(C)C)[C@]1(OC(C)=O)CO[C@@H]1C[C@@H]2O | inactive | inactive | 0.0188 µM (active) | inactive | 0.944 µM (active) | inactive | inactive | inactive | inactive |
| O=C(O)CO.[NH2-].[NH2-].[Pt+2] | inactive | inactive | inactive | inactive | inactive | inactive | inactive | inactive | inactive |
| C[N@+]12CCCC[C@@H]1CCC(=C(c1cccs1)c1cccs1)C2 | inactive | inactive | inactive | inactive | inactive | inactive | inactive | inactive | inactive |
| NC[C@@H]1O[C@H](O[C@H]2[C@@H](O)[C@H](O[C@@H]3[C@@H](O)[C@H](N)C[C@H](N)[C@H]3O[C@H]3O[C@H](CN)[C@@H](O)[C@H](O)[C@H]3N)O[C@@H]2CO)[C@H](N)[C@@H](O)[C@@H]1O | inactive | inactive | inactive | inactive | inactive | inactive | inactive | inactive | inactive |
| CC(C)(C)NCC(O)CSc1nc(-c2ccc(C(N)=O)s2)cs1 (centres undefined) | inactive | inactive | inactive | inactive | 13.3 µM (active) | inactive | inactive | inactive | inactive |
| CC(=O)Nc1c(I)c(C(=O)O)c(I)c(N(C)C(C)=O)c1I | inactive | inactive | inactive | inactive | inactive | inactive | inactive | inactive | inactive |
| Nc1nc2[nH]cc(CCc3ccc(C(=O)N[C@@H](CCC(=O)O)C(=O)O)cc3)c2c(=O)[nH]1 | inactive | inactive | inactive | inactive | inactive | inactive | inactive | inactive | inactive |
| O=P(O)(O)OC[C@H](O)CO | inactive | inactive | inactive | inactive | inactive | inactive | inactive | inactive | inactive |
| CCC(C)[C@H]1O[C@]2(C=C[C@@H]1C)C[C@@H]1C[C@@H](C/C=C(\C)[C@@H](O[C@H]3C[C@H](OC)[C@@H](O[C@H]4C[C@H](OC)[C@H](NC(C)=O)[C@H](C)O4)[C@H](C)O3)[C@@H](C)/C=C/C=C3\CO[C@@H]4[C@H](O)C(C)=C[C@@H](C(=O)O1)[C@]34O)O2 (some centres undefined) | inactive | 2.98 µM (active) and 11.9 µM (active) | 6.68 µM (active) and 10.6 µM (active) | inactive | 3.76 µM (active) and 11.9 µM (active) | inactive | inactive | inactive | inactive |
| CC[C@H](C)[C@H]1O[C@]2(CC[C@@H]1C)C[C@@H]1C[C@@H](C/C=C(\C)[C@@H](O[C@H]3C[C@H](OC)[C@@H](O[C@H]4C[C@H](OC)[C@@H](O)[C@H](C)O4)[C@H](C)O3)[C@@H](C)/C=C/C=C3\CO[C@@H]4[C@H](O)C(C)=C[C@@H](C(=O)O1)[C@]34O)O2 | inactive | 4.22 µM (active) | 2.98 µM (active) | inactive | 7.5 µM (active) | inactive | inactive | inactive | inactive |
| C[C@H](CSC(=O)c1ccccc1)C(=O)N1C[C@@H](Sc2ccccc2)C[C@H]1C(=O)O | inactive | inactive | inactive | inactive | inactive | inactive | inactive | inactive | inactive |

| SMILES | Potency [1] | Potency [2] | Potency [3] | Potency [4] | Potency [5] | Potency [6] | Potency [7] | Potency [8] | Potency [9] |
| --- | --- | --- | --- | --- | --- | --- | --- | --- | --- |
| COC(=O)CCC[N+](C)(C)C | inactive | inactive | inactive | inactive | inactive | inactive | inactive | inactive | inactive |
| O=C(O)CCC/C=C\C[C@@H]1[C@@H](/C=C/[C@@H](O)COc2cccc(C(F)(F)F)c2)[C@H](O)C[C@@H]1O | inactive | inactive | inactive | inactive | inactive | inactive | inactive | inactive | inactive |
| CC(Oc1ccccc1)C(=O)N[C@@H]1C(=O)N2[C@@H]1SC(C)(C)[C@@H]2C(=O)O (some centres undefined) | inactive | inactive | inactive | inactive | inactive | inactive | inactive | inactive | inactive |
| FC(F)(F)C(F)(F)C(F)(F)C(F)(F)C(F)(F)C(F)(F)F | inactive | inactive | inactive | inactive | inactive | inactive | inactive | inactive | inactive |
| CC1=C(/C=C/C(C)=C/C=C/C(C)=C/C(=O)Oc2c(C)c(C)c3c(c2C)CC[C@@](C)(CCC[C@H](C)CCC[C@H](C)CCCC(C)C)O3)C(C)(C)CCC1 | inactive | inactive | inactive | inactive | inactive | inactive | inactive | inactive | inactive |
| C[C@]12CC[C@@H]3c4ccc(OC(=O)c5ccccc5)cc4CC[C@H]3[C@@H]1CC[C@@H]2O | inactive | inactive | inactive | inactive | 2.98 µM (active) | inactive | inactive | inactive | inactive |
| COc1cc([C@@H]2c3cc4c(cc3C(O[C@@H]3O[C@@H]5CO[C@@H](C)O[C@H]5[C@H](O)[C@H]3O)C3COC(=O)[C@@H]32)OCO4)cc(OC)c1OP(=O)(O)O (some centres undefined) | 2.66 µM (active) and 6.68 µM (active) | inactive | inactive | inactive | inactive | inactive | inactive | inactive | inactive |
| COC(=O)[C@H]1[C@H]2C[C@@H]3c4[nH]c5ccccc5c4CCN3C[C@H]2C[C@@H](OC(=O)c2cc(OC)c(OC)c(OC)c2)[C@@H]1OC | inactive | 5.31 µM (active) and inactive | inactive | inactive | 3.35 µM (active) | inactive | inactive | inactive | inactive |
| CCOc1ccc(N=Nc2ccc(N)cc2N)cc1 | 0.168 µM (active) | inactive | 2.37 µM (active) | 11.9 µM (active) | 1.68 µM (active) | inactive | inactive | inactive | inactive |
| C#C[C@]1(O)CC[C@H]2[C@@H]3CCC4=CC(=O)CC[C@@H]4[C@H]3C(=C)C[C@@]21CC | inactive | inactive | inactive | inactive | inactive | inactive | inactive | inactive | inactive |
| CC(=O)OCC(=O)[C@@]1(O)[C@H](C)C[C@H]2[C@@H]3C[C@H](F)C4=CC(=O)C=C[C@]4(C)[C@H]3[C@@H](O)C[C@@]21C | inactive | inactive | inactive | inactive | inactive | inactive | inactive | inactive | inactive |
| CCCCC[C@H](O)/C=C/[C@@H]1[C@H]2C/C(=C/CCCC(=O)O)O[C@H]2C[C@H]1O | inactive | inactive | inactive | inactive | inactive | inactive | inactive | inactive | inactive |
| CS(=O)(=O)OCC(O)C(O)COS(C)(=O)=O (centres undefined) | inactive | inactive | inactive | inactive | inactive | inactive | inactive | inactive | inactive |
| COc1cc(/C=C/C(=O)N2CCN(CC(=O)N3CCCC3)CC2)cc(OC)c1OC | inactive | inactive | inactive | inactive | inactive | inactive | inactive | inactive | inactive |
| CCN(CC)c1ccc(C(=C2C=CC(=[N+](CC)CC)C=C2)c2ccccc2)cc1 | 2.37 µM (active) | 1.68 µM (active) | 7.5 µM (active) | inactive | 0.266 µM (active) | inactive | inactive | inactive | inactive |
| Cc1c(O)cc2c(c1C)O[C@](C)(CCC[C@H](C)CCC[C@H](C)CCCC(C)C)CC2 | inactive | inactive | inactive | inactive | inactive | inactive | inactive | inactive | inactive |
| CC1CS(=O)(=O)CCN1/N=C/c1ccc([N+](=O)[O-])o1 (centres undefined) | inactive | inactive | inactive | inactive | inactive | inactive | inactive | inactive | inactive |
| CC(=O)Nc1ccc(OC(=O)c2ccccc2O)cc1 | inactive | inactive | inactive | inactive | 26.6 µM (active) | inactive | inactive | inactive | inactive |
